What all share (assay): NCI-60 one-dose screen, 48 h (100 = growth as untreated, 0 = no growth, -100 = all killed)
Assay [1] relates to HCT-15 colon. The settings on record: 10 µM unless noted.
For assay [2], the system named is SNB-75 CNS. To be noted: 10 µM.
Assay [3] relates to SNB-19 CNS. To be noted: 10 µM unless noted.
Assay [4] concerns U251 CNS. To be noted: 10 µM unless noted.
For assay [5], the system named is PC-3 prostate. To be noted: 10 µM unless noted.
The subject of assay [6] is SK-MEL-5 melanoma. The settings on record: 10 µM unless noted.
The subject of assay [7] is UACC-62 melanoma. To be noted: 10 µM unless noted.
Assay [8] deals with LOX IMVI melanoma. The settings on record: 10 µM unless noted.
In assay [9] the test system is SK-MEL-28 melanoma. The settings on record: 10 µM unless noted.
Assay [10] has as its system SK-MEL-2 melanoma. To be noted: 10 µM unless noted.
Assay [11] deals with EKVX NSCLC. To be noted: 10 µM unless noted.
Assay [12] deals with SN12C renal. To be noted: 10 µM unless noted.
Assay [13] deals with UO-31 renal. The settings on record: 10 µM unless noted.
Assay [14] has as its system ACHN renal. To be noted: 10 µM unless noted.
For assay [15], the system named is A498 renal. To be noted: 10 µM unless noted.
In assay [16] the test system is CCRF-CEM leukemia. The settings on record: 10 µM unless noted.
The test system of assay [17] is MOLT-4 leukemia. The settings on record: 10 µM unless noted.
In assay [18] the test system is TK-10 renal. The settings on record: 10 µM unless noted.
Assay [19] deals with CAKI-1 renal. The settings on record: 10 µM unless noted.

Results on nine compounds are retold here after PubChem BioAssay (NCI).

This is part of a sample that, as a whole, favours compounds with a hit. Of some 83,000 tested, about 20% had one in any assay.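 Interpretation: 100, growth as untreated; towards 0, rising growth inhibition; 0, no net growth; 0 to -100, cell death. Compounds scoring below 10 were considered active.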 A number with no mark means an inactive call. Calls of active or inactive are those of the source.

Regarding `Fc1ccc(Nc2ncnc3ccc(-c4cnc5[nH]ccc5c4)cc23)cc1Cl`, the growth was 31.1% in [1]; -65.2% (active) in [2]; 40.7% in assay [3]; -68.2% (active) in [4]; 27.5% in [5]; 21% in assay [6]. For the same compound, the growth in assay [7] is 44.8%; in [8] it was -44.4% (active); in assay [9] it was 57.4%; in [10], 29.9%; in assay [11], 14.8%; in assay [12], -14.2% (active). Also, the growth in assay [13] is -73.8% (active); in assay [14], -66.7% (active); in assay [15] it was 77.4%; in assay [16], 40%; in [17], 45.6%.
For the compound `CN(C)CCCC(C#N)c1ccccc1` (centres undefined), the growth in [1] was 103%; in [2] it was 88.5%; in [3] it was 103%; in assay [4], 105%; in assay [5], 99.1%; in assay [6], 108%. In addition, the growth in [7] is 102%; in assay [8] it was 103%; in assay [9] it was 119%; in [10] it was 109%; in assay [11], 118%; in [12] it was 101%. In addition, the growth in assay [13] is 104%; in [18] it was 100%; in assay [19], 117%; in assay [15], 107%; in assay [16], 105%; in assay [17], 91.6%.
Turning to `COc1ccc(S(=O)(=O)n2ccc(-c3ccc4c(c3)CCC(C)(C)O4)n2)cc1OC`, the growth in [1] was 71.9%; in [2], 84.6%; in assay [3], 87.4%; in [4], 79.5%; in [5], 69.5%; in assay [6], 28.2%. Moreover, the growth in [7] was 63.9%; in assay [8], 76.7%; in [9], 91%; in assay [10] it was 56.2%; in [12], 83.1%; in [13] it was 68.5%. For the same compound, the growth is 72.1% in assay [18]; 78% in [14]; 52.8% in assay [15]; 82.2% in [16]; 63.8% in assay [17].
In the case of `Cc1ccc(Nc2nnc(-c3ccc(Cl)cc3)o2)c(C)c1`, the growth in [1] was 44.7%; in assay [2], 78.7%; in assay [3], 95.8%; in assay [4] it was 83.8%; in assay [5] it was 92.1%; in assay [6], 92.7%. The growth is 70.8% in [7]; 75.9% in assay [8]; 76.8% in assay [9]; 67.9% in [10]; 97.7% in [12]; 82.6% in assay [13]. The growth was 102% in [18]; 95.7% in [14]; 89.6% in assay [19]; 81.6% in assay [15]; 61.7% in assay [17].
Consider `C/C(=C\c1ccc(OCC(=O)O)c(Cl)c1Cl)[N+](=O)[O-]`, for which the growth in [1] is 97.4%; in [2], 103%; in [3] it was 115%; in [4], 96.4%; in assay [5] it was 92%; in assay [6], 109%. Also, the growth was 114% in [7]; 92.1% in assay [8]; 118% in [9]; 102% in assay [11]; 106% in assay [12]; 111% in [13]. For the same compound, the growth in assay [18] was 113%; in assay [14], 110%; in assay [19], 93.9%; in assay [15], 113%; in assay [16], 102%; in assay [17] it was 84.6%.
Regarding `O=C(CSC1CCc2ccccc21)N/N=C/c1ccccc1O` (centres undefined), the growth in assay [1] was 33.6%; in assay [2] it was 71.7%; in assay [3], 60.5%; in [4], 48.7%; in assay [5], 50.6%; in assay [6], 47.7%. In addition, the growth is 36.4% in assay [7]; 40.4% in [8]; 57.2% in assay [9]; 59.9% in [12]; 20% in assay [13]; 37.1% in [18]. For the same compound, the growth in [14] was 34%; in [15], 101%; in assay [16], 18.2%.
Regarding `CN1C=CN(Cc2ccc(-c3ccccn3)nc2)[CH-]1.CN1C=CN(Cc2ccc(-c3ccccn3)nc2)[CH-]1.[Au+3]`, the growth in [1] was 68.5%; in assay [2] it was 72.6%; in assay [3], 62.6%; in assay [4], 38.6%; in assay [5] it was 20.3%; in assay [6], 37.8%. Moreover, the growth in [7] was 30.7%; in [8], 32.4%; in assay [9], 50.7%; in [10], 46.5%; in [12] it was 41.3%; in assay [13] it was 83.5%. For the same compound, the growth is 67.4% in assay [18]; 81.7% in assay [14]; 42.9% in assay [15]; 6.2% (active) in [16]; 11.3% in assay [17].
Turning to `COc1cc(C2C3=C(COC3=O)Nc3cc4c(cc32)OCO4)cc2c1OCO2` (centres undefined), the growth in [1] is 9.19% (active); in assay [2], 42.2%; in assay [3], 31%; in assay [4], 18.5%; in assay [5], 24%; in assay [6] it was -60.6% (active). In addition, the growth in assay [7] is 41.3%; in [8], 16%; in assay [9], 65.3%; in assay [10], 41.6%; in assay [11], 44.6%; in [12], 23.4%. Moreover, the growth in [13] is 51%; in [18], 55%; in [19] it was 44.1%; in [15], 21.3%; in assay [16] it was 8.12% (active); in assay [17], 12.1%.
Consider `CC(C)(C)OC(=O)NCCc1ccc(N=C=S)cc1`, for which the growth in [1] is 55.9%; in assay [2], 42.4%; in assay [3] it was 84.7%; in [4] it was 75.4%; in assay [5], 66.3%; in assay [6], 86.1%. Also, the growth in [7] was 54.8%; in assay [8] it was 56%; in [9], 69%; in [10], 53.8%; in assay [11], 89.7%; in [12] it was 90.6%. In addition, the growth in assay [13] is 62.7%; in assay [14], 80.3%; in assay [15], 70.2%; in assay [16] it was 30.2%; in assay [17] it was 69%.
